Results reported in PubChem BioAssay AID1851 (National Center for Advancing Translational Sciences (NCATS), 2009).
Where “and” joins values, the source holds several entries; their conditions need not be identical. Equal entries are not always repeated. Screen size: about 16,000 compounds; about 5,800 (36%) were called active. Inconclusive results (about 23%) are left out. Calls follow the shape of the dose curve; as a rule, active = well fitted curve in the direction sought with a large enough effect; inconclusive = small, poorly fitted or top-dose-only effect, or effect the other way; inactive = no such curve, though single readings can be large or run the other way. The list shows a part of the results. Where a structure was tested more than once in an assay, its records may differ in their call.

Biological target: Cytochrome P450 2C19 (Homo sapiens) (UniProt P33261)
Sequence (P33261 whole entry, looked up): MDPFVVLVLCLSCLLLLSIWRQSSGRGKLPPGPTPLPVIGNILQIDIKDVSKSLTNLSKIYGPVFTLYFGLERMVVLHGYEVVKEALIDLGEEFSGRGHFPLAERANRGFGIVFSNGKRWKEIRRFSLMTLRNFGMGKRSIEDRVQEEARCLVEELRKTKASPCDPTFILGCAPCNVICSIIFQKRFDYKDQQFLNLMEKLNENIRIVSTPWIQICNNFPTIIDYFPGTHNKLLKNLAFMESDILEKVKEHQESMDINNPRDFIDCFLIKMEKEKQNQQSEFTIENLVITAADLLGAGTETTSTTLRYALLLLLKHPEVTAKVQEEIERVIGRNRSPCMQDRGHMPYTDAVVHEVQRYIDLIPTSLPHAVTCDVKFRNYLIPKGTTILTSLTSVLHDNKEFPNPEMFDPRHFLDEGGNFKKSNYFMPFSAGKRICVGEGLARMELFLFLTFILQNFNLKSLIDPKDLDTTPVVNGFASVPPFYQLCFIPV
Assay: Cytochrome panel assay with activity outcomes
Conditions: recombinant CYP, pro-luciferin dealkylation, luminescence, p450-cyp2c19; series mostly up to 57.1 µM; activity, negative = inhibition: at the top concentration
% is scaled to controls: 0 for no effect and ±100 for the full control effect.

activity, negative = inhibition, inactive:
O=C(CCC(=O)c1cccs1)OCC(=O)N1CCN(C(=O)c2ccco2)CC1 -14.3%
CCn1c(=O)cc(SCC(=O)N2CCN(C(=O)c3ccco3)CC2)c2ccccc21 -35%
O=C(O)[C@@H](O)[C@@H](O)[C@H](O)[C@H](O)CO 2.53% [at 11.4 µM]
CCN1C(=O)[C@H]2[C@@H]3[C@H](O)[C@H](O)CC(=O)[C@H]3CC[C@H]2C1=O -13.9% [at 11.4 µM] and -20% [at 11.4 µM]
O=C(Nc1cccc(-c2nc3ncccc3o2)c1)c1sc2cc(Cl)ccc2c1Cl 1.04%
N=C(N)SCc1ccc(Cl)cc1Cl (tested in a mixture with another compound) -2.42% [at 11.4 µM]
C[C@@H](c1ccccc1)N1C(=O)[C@@H]2[C@H]3C(=CC[C@H]2C1=O)C(=O)[C@H]1O[C@H]1[C@H]3O 18.8% [at 11.4 µM]
Cc1noc(NS(=O)(=O)c2ccc(N/C=C/C(=O)c3ccc4c(c3)OCO4)cc2)c1C 1.16%
Cc1noc(C)c1C(=O)N1CCC[C@@]2(CCN(C(=O)Nc3cccc(F)c3)C2)C1 5.9%
Clc1ccc(N2CCCCCC2)nn1 -6.14%
Cc1cccc(C(=O)c2ccccc2C(=O)O)c1O 6.75%
O=C(O)c1ccccc1Nc1ccccc1 -23.6%
Cc1ccc(S(=O)(=O)N[C@H](C(=O)O)C(C)C)cc1 4% [at 11.4 µM]
COc1ccc(Oc2ncc3nc(-c4cccs4)c(=O)n(-c4ccccc4)c3n2)cc1 -13.1%
CCCCCCCCOC1OC(CO)C(O)C(O)C1NC(C)=O (stereo not drawn) 51.9%
Cc1cc(OC(=O)c2ccc(Cl)cc2)cc(=O)n1C -7.64%
COc1ccc(-n2c(=O)c(-c3ccc(F)cc3)nc3cnc(N4CCOCC4)nc32)cc1 -8.57%
N[C@@H](C(=O)O)c1cc(O)ccc1Cl -10%
CC(C)CN1CCC2(CC1)CCN(S(=O)(=O)c1ccccc1)CC2 -0.341%
CC(C)[C@@H](OCc1ccccc1)[C@H](C)/C=N\O[C@@H](C)c1cn([C@H](CO)Cc2ccccc2)nn1 -16.9% [at 11.4 µM] and -29.7% [at 11.4 µM]
CN(C)C(=O)c1ccc(-c2ccc3ncnc(N(C)C)c3c2)cc1 -35.4%
CCCc1cc(=O)oc2cc(OCc3cc(OC)c(OC)c(OC)c3)c(Cl)cc12 4.84%
Cc1cnc(CNc2ccnc(-c3cccnc3)n2)cn1 -6.65%
Nc1ncnc2c1ncn2CCCCC(=O)O 24.1% [at 11.4 µM]
CNc1cc(OC)c(C(=O)N[C@@H]2CCN(Cc3ccccc3)[C@H]2C)cc1Cl -10.1%
CCN1C(=O)C=CC1=O -21.9%
Cn1c(=O)n2n(c1=O)[C@H]1[C@H](O)[C@H]3O[C@H]3C(=O)[C@H]1CC2 20.1% [at 11.4 µM]
O=c1ncn(-c2ccccc2F)c2ncccc12 -27%
CC(=O)Nc1ccc(C(=O)NNC(=O)CCc2ccccc2)cc1 -11.5%
O=C(Oc1ccccc1)N1CCC2(CC1)CCN(c1ncccn1)CC2 -25.4%
COc1ccc(-n2c(-c3ccccc3)nc(=S)c3c2CCCC3)cc1 -14.5%
CC(=O)[C@@H](C)CCO[C@@]1(C)OCC[C@@H]1C -8.65% [at 11.4 µM]
Cc1cccc2c1Oc1ccccc1[C@@H]2NC(=O)c1ccc([N+](=O)[O-])cc1 -12.7% [at 11.4 µM]
O=C=Nc1ccc(Cc2ccc(N=C=O)cc2)cc1 (tested in a mixture with another compound) -1.1% [at 11.4 µM]
c1ccc(C[n+]2cccc(-c3cc4ccccc4[nH]3)c2)cc1 22.1% [at 11.4 µM]
COc1ccc(C[C@@H]2C(=O)N[C@H](C)C(=O)N(C)[C@@H]3Cc4ccc(cc4)Oc4cc(ccc4O)C[C@H](C(=O)N[C@@H](C)C(=O)N[C@H](C)C(=O)N2C)N(C)C3=O)cc1 1.07% [at 11.4 µM]
C[C@@H](N)[C@@H](C)Cc1ccccc1 -14.2% [at 11.4 µM]
O=C(CCc1ccccc1)Nc1ncn[nH]1 -13.6%
Cc1ccc(S(N)(=O)=O)cc1NC(=O)/C=C/c1cccs1 -24.6%
COc1cc(CC(=O)O)ccc1O 21.8%
COc1ccc(C(=O)N2CCC[C@@]3(CCN(C(=O)Nc4ccccc4)C3)C2)cc1 -24.3%
Cc1cc2ccccc2c(=O)n1CC(=O)NCC(=O)N1CCCC1 -15.6%
Cc1ccc(-n2ncc3c(=O)n(CC(=O)NCC4CCCO4)cnc32)cc1 (stereo not drawn) -21.8%
Cc1cccc(-n2ncc3c(Nc4c(C)n(C)n(-c5ccccc5)c4=O)ncnc32)c1 39.7%
Cc1c(NC(=O)/C=C/c2cn(-c3ccccc3)nc2-c2ccc(F)cc2)c(=O)n(-c2ccccc2)n1C -63.8%
Fc1ccc(Nc2nc(-c3ccoc3)nc3ccccc23)cc1 -38.8%
O=C(NCCCN1CCCCCC1)[C@@H](c1ccccc1)C1CCCCC1 -22.4%

AC50, active:
CCOC(=O)C1=C(CN2c3ccccc3CC2C)NC(=O)NC1c1ccccc1 (stereo not drawn) 7.08 µM
CCCCOC(=O)CSc1nnc(-c2cc(OC)c(OC)c(OC)c2)o1 15.8 µM
CCOC(=O)C(C)CC(C)C(=O)N1CCOCCN(C(=O)C(C)CC(C)C(=O)OCC)CCOCC1 (stereo not drawn) 10 µM
CCSc1nnc(NC(=O)CSc2nc3c(cc2C#N)CCCC3)s1 2.82 µM
Cc1[nH]nc(Nc2ccccc2)c1[N+](=O)[O-] 14.1 µM
Fc1ccc(-c2cn3cc(C(F)(F)F)cc(Cl)c3n2)cc1 10 µM
Cc1noc(C)c1-c1nc(Nc2ccc(F)cc2)c2ccccc2n1 3.16 µM
O=C(CSc1nnc(COc2ccccc2)n1-c1ccccc1)c1ccccc1 3.98 µM
CCOC(=O)C(=Cc1ccc(-c2ccsc2C(=O)OC)o1)C(=O)OCC 2.82 µM
O=C(Nc1ccc2ccccc2c1)[C@H]1C[C@@H]1[C@H](NP(=O)(c1ccccc1)c1ccccc1)c1ccccc1 3.16 µM
CN(Cc1ccco1)c1ncnc2ccc(-c3cccc(C#N)c3)cc12 6.31 µM
Cc1cc(C)c(S(=O)(=O)Nc2cccc(C(F)(F)F)c2)c(C)c1 3.16 µM
Cc1cccc(Cn2ncc(Cl)c(Cl)c2=O)c1 8.91 µM
Cc1cccc(CNc2cc(-c3ccc(N(C)C)cc3)ncn2)c1 3.16 µM
CCC1(C)CC(CCNS(=O)(=O)c2ccc(C)cc2)(c2ccc(C)cc2)CCO1 (stereo not drawn) 3.98 µM
CC(C)(C)c1ccc(O)c(CN(Cc2cc(C(C)(C)C)ccc2O)C2CCCCC2)c1 1.58 µM
CCCC(=O)N1c2ccccc2C(N(C(C)=O)c2ccccc2)CC1C (stereo not drawn) 15.8 µM
Cc1ccccc1C(C(=O)NCc1ccccc1)N(Cc1ccco1)C(=O)c1ccccn1 (stereo not drawn) 3.55 µM
COc1ccc2nc(SCC(=O)Nc3ccc4c(c3)OCCO4)[nH]c2c1 10 µM
C=CCn1c(=O)c2c(nc(Br)n2Cc2ccccc2Cl)n(C)c1=O 0.794 µM
Cc1cc(NC(=O)c2ccco2)ccc1-n1cnnn1 17.8 µM
COc1ccc(C(=O)O/N=C/c2ccc(S(=O)c3ccc(Cl)cc3)nc2)cc1 (stereo not drawn) 14.1 µM
Cn1nnnc1SCc1ccccc1[N+](=O)[O-] 25.1 µM
CCCNC(=O)CC(NS(=O)(=O)c1ccc(Cl)cc1)c1ccco1 (stereo not drawn) 1 µM
Cc1cc2c(cc1C)NC1=C(N2)O[C@H](c2c[nH]c3ccc(COc4ccccc4)cc23)C1=O 0.501 µM
COc1ccc2nc(N)sc2c1 31.6 µM
COc1cccc(OCCCOc2ccccc2C(C)C)c1 3.16 µM
Cc1cc(Cl)ccc1OCCCC(=O)N1CCN(C)CC1 5.62 µM
CC(=O)Nc1ccc(OCC(O)Cn2cnc3ccccc32)cc1 (stereo not drawn) 22.4 µM
COc1cccc(-c2ccc3ncnc(N(C)Cc4ccco4)c3c2)c1 2 µM
CCOC(=O)c1c(NC(=O)CSc2nnc(C)s2)sc2c1CCCCC2 2.24 µM
Cc1cc(C2C(C#N)=C(N)Oc3n[nH]c(C)c32)c(C)s1 (stereo not drawn) 11.2 µM
Cc1ccc(S(=O)(=O)Oc2ccc(C3C4=C(CCCC4=O)OC4=C3C(=O)CCC4)cc2)cc1 4.47 µM
O=S(=O)(Nc1nc(-c2sccc2Cl)cs1)c1cc(Cl)ccc1Cl 0.2 µM
CCN=C1NN=C(c2ccc(C)cc2)CS1 10 µM
Cc1cccc(NS(=O)(=O)c2c(C)n[nH]c2C)c1 7.08 µM
O=S(=O)(c1ccccc1)N1CCC[C@@]2(CCN(Cc3nccs3)C2)C1 7.94 µM
CCOC(=O)C1CCN(c2c(NCc3ccc(C(=O)NCCC(C)C)cc3)c(=O)c2=O)CC1 3.16 µM
CCOC(=O)C1C(=O)C=C(c2ccc(C)cc2)CC1c1ccco1 (stereo not drawn) 3.98 µM
CC(Oc1ccc(Cl)cc1Cl)C(=O)/C=C/N(C)C (stereo not drawn) 2.82 µM
O=S(=O)(c1ccccc1)N1CCC2(CCCN(c3ncccn3)C2)CC1 0.398 µM
CC(C)Oc1ccc(C2CC(=O)NC3=C2C(=O)CCC3)cc1 (stereo not drawn) 22.4 µM
Cc1ccc(-n2nnnc2-c2cnc3ccc(Cl)cc3c2-c2ccccc2)cc1 7.94 µM
COCCNc1nc(SCc2ccccc2)nc2sc3c(c12)CCC3 4.47 µM

AC50, inactive and 631 nM (active):
C[C@@H](C(=O)O)c1ccc(-c2ccccc2)c(F)c1

AC50, inactive:
CCCCN(C)CCCNC(=O)CCn1nc(-c2ccccc2)ccc1=O
